Source: PubChem BioAssay (NCATS)
Unmarked numbers belong to inactive results. Records with an inconclusive call do not appear. The source made the active and inactive calls. Unless noted, calls follow the shape of the dose curve; as a rule, active = well fitted curve in the direction sought with a large enough effect; inconclusive = small, poorly fitted or top-dose-only effect, or another doubt; inactive = no such curve, though single readings can be large; an effect the other way counts as inactive or inconclusive.

Assays:
[1] = target: Lysosomal acid glucosylceramidase (Homo sapiens) (UniProt P04062); experiment: Glucocerebrosidase-p2 (AID 348; in the data active = potency below about 10 µM; also: potency is read from the fitted curve at half-maximal effect); details: purified GBA, blue fluorogenic substrate, 40 min
Sequence of Lysosomal acid glucosylceramidase (Homo sapiens) (P04062 whole entry, looked up): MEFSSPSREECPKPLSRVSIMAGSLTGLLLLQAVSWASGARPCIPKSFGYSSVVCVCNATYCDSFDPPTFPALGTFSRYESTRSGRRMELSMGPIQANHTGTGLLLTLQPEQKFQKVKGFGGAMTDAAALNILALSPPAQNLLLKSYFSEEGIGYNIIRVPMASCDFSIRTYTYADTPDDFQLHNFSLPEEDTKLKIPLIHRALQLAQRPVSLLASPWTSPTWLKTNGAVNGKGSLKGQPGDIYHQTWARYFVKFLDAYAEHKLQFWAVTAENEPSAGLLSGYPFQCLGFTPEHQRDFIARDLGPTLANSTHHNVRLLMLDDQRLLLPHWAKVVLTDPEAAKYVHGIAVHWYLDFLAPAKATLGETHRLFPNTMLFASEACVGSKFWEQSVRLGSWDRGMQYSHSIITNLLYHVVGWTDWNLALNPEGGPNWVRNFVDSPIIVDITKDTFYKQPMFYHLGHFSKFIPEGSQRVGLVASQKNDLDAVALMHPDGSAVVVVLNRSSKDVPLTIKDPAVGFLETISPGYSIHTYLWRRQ
Outline: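 Normal human glucocerebrosidase (0.2 nM) with blue fluorogenic substrate (80 uM final) in citrate/phosphate pH 5.9 with 10mM sodium taurocholate, 0.01% tween-20; 40 min RT, NaOH/glycine stop; fluorescence Ex 365/Em 440; AC50 from a titration from 0.6 nM upwards.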

[2] = AP1 Signaling Pathway (AID 357; active = well fitted curve in either direction with a large enough effect, not every such curve was filed as active;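 also: ME-180 reporter cells stimulated with EGF at its EC50 level; % is scaled to controls: 0 for no effect and ±100 for the full control effect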); details: ME-180 AP-1-bla reporter, EGF-induced, beta-lactamase ratio, 5 h; at 7.69 µM (top of the series) unless noted
Outline: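 In this screen, ME-180 cells in Opti-MEM with 0.5% dialyzed FBS received EC50 EGF and compound titrations for 5 h. AP-1 reporter beta-lactamase was detected via CCF4 ratio, giving AC50 for positive and negative modulators.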

[3] = target: Cytochrome P450 1A2 (Homo sapiens) (UniProt P05177); experiment: p450-cyp1a2 (AID 410; calls by dose curve; also: potency is read from the fitted curve at half-maximal effect)
Sequence of Cytochrome P450 1A2 (Homo sapiens) (P05177 whole entry, looked up): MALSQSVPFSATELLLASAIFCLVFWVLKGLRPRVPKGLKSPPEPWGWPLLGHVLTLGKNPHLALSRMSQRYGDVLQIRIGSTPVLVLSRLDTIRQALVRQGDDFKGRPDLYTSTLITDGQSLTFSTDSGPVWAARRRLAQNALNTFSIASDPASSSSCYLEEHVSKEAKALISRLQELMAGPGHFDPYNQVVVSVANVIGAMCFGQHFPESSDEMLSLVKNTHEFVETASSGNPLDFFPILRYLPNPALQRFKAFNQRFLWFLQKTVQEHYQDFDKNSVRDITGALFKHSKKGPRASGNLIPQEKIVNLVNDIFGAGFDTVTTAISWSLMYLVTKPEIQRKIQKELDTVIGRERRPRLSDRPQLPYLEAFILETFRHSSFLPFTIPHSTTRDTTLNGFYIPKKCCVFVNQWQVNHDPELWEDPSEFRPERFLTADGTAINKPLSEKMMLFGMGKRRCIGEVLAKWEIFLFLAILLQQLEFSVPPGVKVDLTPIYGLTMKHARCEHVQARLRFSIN
Outline: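 20nM CYP1A2, 100uM Luciferin-ME (=Km), 100mM KPO4; cpd 10 min RT; +NADPH regen, 60 min RT; stop/detect 20 min; luminescence. Normalized to furafylline 57 uM = full inhibition.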

[4] = NFAT Signaling Pathway (AID 444; active = well fitted curve in either direction with a large enough effect, not every such curve was filed as active;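 also: carbachol stimulus at about its EC50 of 1 µM final; % is scaled to controls: 0 for no effect and ±100 for the full control effect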); details: Jurkat NFAT-bla M1, carbachol, beta-lactamase ratio, 5 h; at 7.69 µM (top of the series) unless noted
Outline: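 Jurkat cells carrying an NFAT-driven β-lactamase reporter and co-transfected muscarinic M1 receptor were treated with compound plus carbachol (1 uM final, an EC50 level) for 5 h at 37 °C. CCF4 loading followed for 1 h at RT; 460/530 nm ratio gave %activity.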

[5] = Stat Signaling Pathway (AID 446; active = well fitted curve in either direction with a large enough effect, not every such curve was filed as active;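 also: ME-180 cervical cancer cells given 40 pM IL-6 alongside compound; SIE-controlled beta-lactamase reporter measured as 460/530 nm FRET emission ratio; % is scaled to controls: 0 for no effect and ±100 for the full control effect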); details: ME-180 SIE beta-lactamase reporter, IL-6 stimulated, 5 h; at 7.69 µM (top of the series) unless noted
Outline: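 Normalization used AC90 stimulation (300 pM IL-6) and AC90 inhibition (125 nM pan-JAK inhibitor at 40 pM IL-6). The underlying signal is SIE-driven beta-lactamase in ME-180 cells after 5 h IL-6 exposure with compound.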

[6] = target: Glucocorticoid receptor (Homo sapiens) (UniProt P04150); experiment: GR-GFP Redistribution (AID 450;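 active = compounds whose dose series gives a full or clear partial fitted curve of increased nuclear translocation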; also: potency is read from the fitted curve at half-maximal effect); details: U2OS GR-GFP nuclear translocation, laser cytometry, 2 h
Sequence of Glucocorticoid receptor (Homo sapiens) (P04150 whole entry, looked up, the tested form may be a part): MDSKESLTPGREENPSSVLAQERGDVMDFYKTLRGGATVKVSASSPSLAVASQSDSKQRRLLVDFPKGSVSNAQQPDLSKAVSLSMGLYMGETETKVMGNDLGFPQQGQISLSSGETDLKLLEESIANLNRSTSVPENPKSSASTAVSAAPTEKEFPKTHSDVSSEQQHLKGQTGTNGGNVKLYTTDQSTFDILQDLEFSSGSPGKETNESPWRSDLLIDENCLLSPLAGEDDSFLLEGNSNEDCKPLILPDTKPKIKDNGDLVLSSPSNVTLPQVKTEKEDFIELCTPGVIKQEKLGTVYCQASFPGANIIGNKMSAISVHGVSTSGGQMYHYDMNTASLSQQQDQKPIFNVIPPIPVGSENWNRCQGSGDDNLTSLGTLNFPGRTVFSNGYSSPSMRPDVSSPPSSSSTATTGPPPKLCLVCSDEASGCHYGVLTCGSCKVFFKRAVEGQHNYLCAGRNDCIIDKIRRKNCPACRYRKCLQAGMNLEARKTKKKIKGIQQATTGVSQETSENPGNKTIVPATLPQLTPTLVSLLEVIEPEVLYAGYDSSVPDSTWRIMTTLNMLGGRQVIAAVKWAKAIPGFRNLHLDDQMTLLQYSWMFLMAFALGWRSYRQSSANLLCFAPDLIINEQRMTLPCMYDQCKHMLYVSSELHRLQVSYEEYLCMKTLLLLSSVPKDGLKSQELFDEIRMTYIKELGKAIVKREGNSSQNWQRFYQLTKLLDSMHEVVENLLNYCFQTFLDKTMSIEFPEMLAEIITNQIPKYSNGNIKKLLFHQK

[7] = target: Glucocorticoid receptor (Homo sapiens) (UniProt P04150); experiment: GR-EFC Redistribution (AID 451; calls by dose curve; also: potency is read from the fitted curve at half-maximal effect); details: CHO-K1 GR-EFC translocation, beta-gal luminescence, 2 h
Outline: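 CHO-K1 cells stably expressing nuclear-localized β-gal enzyme acceptor and GR fused C-terminally to the enzyme donor fragment; ligand-driven nuclear translocation restores β-gal by complementation. Compounds titrated up to 46 uM final, 2 h at 37 °C; luminescence read.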

[8] = target: Mitogen-activated protein kinase 10 (Mus musculus) (UniProt Q61831); experiment: JNK3 AlphaScreen Assay (AID 530; active = well fitted curve in either direction with a large enough effect, not every such curve was filed as active;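 also: kinase came from lysate of stimulated human HepG2 cells; signal reports phosphorylation of biotinylated GST-cJun 1-79 at Ser73 with 10 µM ATP; % is scaled to controls: 0 for no effect and ±100 for the full control effect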)
Outline: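 Biotinylated GST-cJun(1-79) served as substrate for JNK3 in HepG2 lysates stimulated with IL-1beta and TNF-alpha. ATP was 10 uM final, pH 7.6. Ser73 phosphorylation was quantified by AlphaScreen (680 nm excitation).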

[9] = target: Cytochrome P450 2C9 (Homo sapiens) (UniProt P11712); experiment: qHTS Assay for Inhibitors and Substrates of Cytochrome P450 2C9 (AID 883); also: potency is read from the fitted curve at half-maximal effect; nearly all actives have a fitted effect of over 60% in size
Outline: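 Human CYP2C9 (10nM) hydroxylated Luciferin-H (100uM, at its KM) to luciferin in 25mM KPO4. Compound was preincubated 10 min at 37C, then NADPH regeneration started a 60 min reaction at 37C. Luminescence was read after detection reagent, normalized to 57uM sulphaphenazole.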

[10] = target: Cytochrome P450 3A4 (Homo sapiens) (UniProt P08684); experiment: qHTS Assay for Inhibitors and Substrates of Cytochrome P450 3A4 (AID 884); also: potency is read from the fitted curve at half-maximal effect; nearly all actives have a fitted effect of over 50% in size
Sequence of Cytochrome P450 3A4 (Homo sapiens) (P08684 whole entry, looked up): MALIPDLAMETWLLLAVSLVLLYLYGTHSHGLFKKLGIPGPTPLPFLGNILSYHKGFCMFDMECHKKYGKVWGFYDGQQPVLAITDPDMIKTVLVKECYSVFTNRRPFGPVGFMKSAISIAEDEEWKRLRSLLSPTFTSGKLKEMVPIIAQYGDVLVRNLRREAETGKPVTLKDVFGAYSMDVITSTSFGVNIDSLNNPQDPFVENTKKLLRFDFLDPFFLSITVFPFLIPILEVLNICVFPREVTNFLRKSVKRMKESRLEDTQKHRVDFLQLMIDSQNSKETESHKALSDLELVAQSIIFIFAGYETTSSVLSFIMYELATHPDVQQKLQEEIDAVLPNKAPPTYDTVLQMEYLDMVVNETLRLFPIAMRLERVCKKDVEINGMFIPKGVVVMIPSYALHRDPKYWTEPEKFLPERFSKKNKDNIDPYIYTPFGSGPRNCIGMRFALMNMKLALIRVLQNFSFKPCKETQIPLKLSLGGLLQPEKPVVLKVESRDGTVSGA
Outline: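 Luminescent readout of luciferin produced by CYP3A4 (20 nM) dealkylation of Luciferin-PPXE, 25 uM (its KM). NADPH-driven reaction ran 60 min at RT after 10 min compound preincubation; data scaled to 57 uM ketoconazole as 100% inhibition.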

[11] = target: Cytochrome P450 3A4 (Homo sapiens) (UniProt P08684); experiment: qHTS Assay for Activators of Cytochrome P450 3A4 (AID 885); also: nearly all actives have a fitted effect of over 65% in size
Outline: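 Human CYP3A4 dealkylates Luciferin-PPXE to luciferin, which luciferase detection converts to light. Substrate was at its KM (25uM), buffer 200mM KPO4, reaction 60 min at RT.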

[12] = target: Cytochrome P450 2C19 (Homo sapiens) (UniProt P33261); experiment: qHTS Assay for Inhibitors and Substrates of Cytochrome P450 2C19 (AID 899); also: potency is read from the fitted curve at half-maximal effect; nearly all actives have a fitted effect of over 60% in size
Sequence of Cytochrome P450 2C19 (Homo sapiens) (P33261 whole entry, looked up): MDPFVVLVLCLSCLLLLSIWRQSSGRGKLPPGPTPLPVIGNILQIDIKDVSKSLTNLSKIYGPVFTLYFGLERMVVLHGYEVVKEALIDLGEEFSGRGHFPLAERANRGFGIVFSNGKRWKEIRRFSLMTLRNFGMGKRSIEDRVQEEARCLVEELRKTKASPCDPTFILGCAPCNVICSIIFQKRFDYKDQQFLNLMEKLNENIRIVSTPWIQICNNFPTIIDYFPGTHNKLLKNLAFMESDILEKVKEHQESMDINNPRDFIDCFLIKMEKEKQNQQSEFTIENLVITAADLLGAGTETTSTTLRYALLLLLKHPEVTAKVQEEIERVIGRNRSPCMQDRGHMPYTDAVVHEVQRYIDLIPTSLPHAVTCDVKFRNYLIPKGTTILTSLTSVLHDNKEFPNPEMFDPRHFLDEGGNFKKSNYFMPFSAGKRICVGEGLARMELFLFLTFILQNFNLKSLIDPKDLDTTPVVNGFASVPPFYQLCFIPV
Outline: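 Human CYP2C19 (5nM) with Luciferin-H EGE at 10uM (its KM) in 50mM KPO4 was preincubated with compound for 10 min at 37C. NADPH regeneration started a 60 min 37C reaction. Luciferin was read by luminescence, normalized to 57uM ketoconazole.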

[13] = target: Dual specificity protein kinase CLK4 (Homo sapiens) (UniProt Q9HAZ1); experiment: qHTS Assay for Inhibitors of CDC-like Kinase 4 (ADP-Glo Assay) (AID 1771); also: nearly all actives have a fitted effect of over 70% in size; also: potency is read from the fitted curve at half-maximal effect
Sequence of Dual specificity protein kinase CLK4 (Homo sapiens) (Q9HAZ1 whole entry, looked up): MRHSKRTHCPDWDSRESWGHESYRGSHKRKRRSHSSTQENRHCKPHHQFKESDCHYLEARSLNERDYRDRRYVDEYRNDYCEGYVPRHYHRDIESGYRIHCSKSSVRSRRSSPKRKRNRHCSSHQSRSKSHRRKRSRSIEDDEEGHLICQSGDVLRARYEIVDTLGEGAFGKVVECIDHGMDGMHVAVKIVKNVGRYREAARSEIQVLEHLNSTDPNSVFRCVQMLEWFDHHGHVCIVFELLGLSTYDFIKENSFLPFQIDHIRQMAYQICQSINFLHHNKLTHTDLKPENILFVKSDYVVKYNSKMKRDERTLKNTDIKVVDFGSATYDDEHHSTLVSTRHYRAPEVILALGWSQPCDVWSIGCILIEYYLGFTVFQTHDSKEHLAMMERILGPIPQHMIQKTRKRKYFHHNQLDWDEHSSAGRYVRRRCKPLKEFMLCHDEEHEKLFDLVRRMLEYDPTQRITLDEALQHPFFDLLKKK
Outline: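 25 nM Clk4, 100 uM RS peptide, 1 uM ATP (final); 2 mM MgCl2, 0.5 mM EGTA, 2.5 mM DTT, 0.01% Triton X-100; 1 hr RT. ADP-Glo readout: ATP depletion 45 min, conversion/luciferase 30 min, luminescence.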

[14] = target: Dual specificity protein kinase CLK4 (Homo sapiens) (UniProt Q9HAZ1); experiment: qHTS Assay for Inhibitors of CDC-like Kinase 4 (ADP-FP Assay) (AID 1795); also: nearly all actives have a fitted effect of over 60% in size; also: potency is read from the fitted curve at half-maximal effect
Outline: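 Kinase activity was followed as ADP output, converted from fluorescence polarization with a calibration curve. Reactions ran one hour at low ATP (1 uM) with RS peptide substrate.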

[15] = target: Ubiquitin carboxyl-terminal hydrolase 1 (Homo sapiens) (UniProt O94782); experiment: Inhibitors of USP1/UAF1: Pilot qHTS (AID 504865);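 also: rhodamine fluorescence freed from ubiquitin-rhodamine substrate followed over time; top concentration of the series differs between compounds; % is scaled to controls: 0 for no effect and ±100 for the full control effect; nearly all actives have a fitted effect of over 35% in size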
Sequence of Ubiquitin carboxyl-terminal hydrolase 1 (Homo sapiens) (O94782 whole entry, looked up): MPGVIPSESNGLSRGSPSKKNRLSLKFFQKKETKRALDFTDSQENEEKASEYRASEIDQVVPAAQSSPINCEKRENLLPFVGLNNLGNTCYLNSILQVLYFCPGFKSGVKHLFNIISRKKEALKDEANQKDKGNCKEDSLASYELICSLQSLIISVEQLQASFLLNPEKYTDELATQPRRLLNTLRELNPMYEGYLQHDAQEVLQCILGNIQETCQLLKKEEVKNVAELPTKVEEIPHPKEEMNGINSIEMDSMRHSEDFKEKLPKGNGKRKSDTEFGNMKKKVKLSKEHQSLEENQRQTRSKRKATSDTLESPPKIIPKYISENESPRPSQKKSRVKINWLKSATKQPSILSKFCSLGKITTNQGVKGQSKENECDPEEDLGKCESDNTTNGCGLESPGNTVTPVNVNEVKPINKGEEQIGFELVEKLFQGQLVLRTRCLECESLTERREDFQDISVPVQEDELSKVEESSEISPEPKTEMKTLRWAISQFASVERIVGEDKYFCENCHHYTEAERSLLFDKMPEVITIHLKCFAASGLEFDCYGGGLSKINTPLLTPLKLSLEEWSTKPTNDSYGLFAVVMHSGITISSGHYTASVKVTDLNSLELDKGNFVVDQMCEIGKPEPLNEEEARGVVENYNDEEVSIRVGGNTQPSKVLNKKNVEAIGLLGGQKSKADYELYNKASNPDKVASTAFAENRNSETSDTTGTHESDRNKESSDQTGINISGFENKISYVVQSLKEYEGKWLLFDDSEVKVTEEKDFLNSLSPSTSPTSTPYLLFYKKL
Outline: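 Enzyme-free wells gave the negative control, while test wells held 1nM USP1/UAF1 preincubated with compound for 15 min at room temperature. Ub-Rho at 150nM final started the reaction, and fluorescence at 480/540 nm was recorded kinetically.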

[16] = Primary qHTS for small molecule stabilizers of the endoplasmic reticulum resident proteome: Secreted ER Calcium Modulated Protein (SERCaMP) assay (AID 1508630); also: % is scaled to controls: 0 for no effect and ±100 for the full control effect
Outline: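 The SH-SY5Y reporter protocol was run at 3 concentrations up to 38.3 uM (primary) or 11 concentrations (follow-up): 16 h compound, 100 nM thapsigargin for 4 h, then extracellular luciferase luminescence.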

[17] = target: 3',5'-cyclic-AMP phosphodiesterase 4B (Homo sapiens) (UniProt Q07343); experiment: qHTS Assay for Inhibitors of PDE-IV (AID 607; active = well fitted activation curve with a large enough effect in the main read-out, with a control signal flat, not every such curve was filed as active; also: % of control where 0% means no effect)
Sequence of 3',5'-cyclic-AMP phosphodiesterase 4B (Homo sapiens) (Q07343 whole entry, looked up): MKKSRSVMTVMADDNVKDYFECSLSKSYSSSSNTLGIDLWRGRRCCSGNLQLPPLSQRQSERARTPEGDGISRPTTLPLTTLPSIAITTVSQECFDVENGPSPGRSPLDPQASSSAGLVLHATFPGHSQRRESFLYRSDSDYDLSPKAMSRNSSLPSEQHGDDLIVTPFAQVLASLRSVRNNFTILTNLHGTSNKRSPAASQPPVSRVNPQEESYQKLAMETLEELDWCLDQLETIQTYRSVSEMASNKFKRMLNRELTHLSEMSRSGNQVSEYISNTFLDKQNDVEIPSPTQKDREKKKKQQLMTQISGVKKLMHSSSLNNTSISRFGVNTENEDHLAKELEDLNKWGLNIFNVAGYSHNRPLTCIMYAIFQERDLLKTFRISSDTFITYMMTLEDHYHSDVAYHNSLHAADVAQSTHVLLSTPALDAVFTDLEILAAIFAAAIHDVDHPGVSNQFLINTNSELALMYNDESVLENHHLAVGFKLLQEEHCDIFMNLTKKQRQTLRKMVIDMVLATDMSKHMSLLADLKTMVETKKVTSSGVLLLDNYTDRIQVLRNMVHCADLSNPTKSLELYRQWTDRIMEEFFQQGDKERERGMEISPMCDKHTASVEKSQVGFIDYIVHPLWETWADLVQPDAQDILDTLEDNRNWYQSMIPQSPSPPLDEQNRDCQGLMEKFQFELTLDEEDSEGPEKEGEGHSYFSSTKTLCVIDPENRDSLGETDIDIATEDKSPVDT
Outline: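 HEK293 ACTOne cells with CNG channel (1000/well), endogenous PDE4; membrane potential dye, compounds up to 22.9 uM final. Fluorescence Ex 535/Em 590; RO 20-1724 (100 uM final) as reference.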

[18] = qHTS Assay for Identification of Small Molecule Agonists for Hypoxia Response Element Signaling Pathway (AID 914; active = well fitted activation curve with a large enough effect in the signal ratio, with a control signal flat, not every such curve was filed as active; the % refers to the signal ratio; also: % of control where 0% means no effect); details: ME-180 (cervical carcinoma) HRE-bla reporter, beta-lactamase ratio, CoCl2, 17 h; activation: stronger effect = higher value
Outline: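 Compounds in a titration series were added to ME-180 reporter cells alongside an EC50 level of CoCl2. After 17 hours, beta-lactamase activity was read as the 460nm/530nm emission ratio of CCF4, giving AC50 values.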

[19] = target: Dual specificity protein kinase CLK4 (Homo sapiens) (UniProt Q9HAZ1); experiment: qHTS Assay for Inhibitors of CDC-like Kinase 4 (Kinase-Glo Assay) (AID 1770); also: % is scaled to controls: 0 for no effect and ±100 for the full control effect; nearly all actives have a fitted effect of over 65% in size
Outline: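 Clk4 25 nM, RS peptide 100 uM, ATP 1 uM, pH 7.5 Tris, 10 mM MgCl2, 2.5 mM DTT; 4.5 h RT; ATP depletion read by Kinase-Glo luminescence.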

SMILES | Potency [1] | activity change, negative = inhibition [2] | Potency [3] | activity change, negative = inhibition [4] | activity, negative = inhibition [5] | Potency [6] | Potency [7] | Potency [8] | Potency [9] | Potency [10] | Potency [11] | Potency [12] | Potency [13] | Potency [14] | Potency [15] | outcome [16] | Potency [17] | activation [18] | Potency [19]
COc1cccc(Cn2c(=O)c(-c3cccs3)nc3cncnc32)c1 | > 11.4 µM | -13.8% | 5.01 µM (active) | -4.4% | 0.799% | > 9.22 µM | > 46 µM | inactive | 2.51 µM (active) | 5.01 µM (active) | inactive | 5.01 µM (active) | inactive | inactive | inactive | inactive | – | – | –
Cc1ccccc1-c1nccc(NCc2cccnc2)n1 | > 11.4 µM | 13% | 0.2 µM (active) | 3.23% | -15.6% | > 46 µM | > 46 µM | inactive | – | 3.98 µM (active) | inactive | 5.01 µM (active) | 28.2 µM (active) | inactive | inactive | inactive | inactive | – | –
c1cncc(-c2ccc3ncnc(NC4CCNCC4)c3c2)c1 | > 11.4 µM | 5.15% | 12.6 µM (active) | 13.2% | 3.6% | > 46 µM | > 46 µM | inactive | – | – | inactive | – | 15.8 µM (active) | 12.6 µM (active) | inactive | inactive | inactive | – | –
Cc1cnc(CNc2nc(-c3ccoc3)nc3ccccc23)cn1 | > 11.4 µM | -13.5% | 2 µM (active) | – | 9.84% | > 46 µM | > 46 µM | inactive | – | – | inactive | – | – | – | inactive | inactive | inactive | -5.75% | inactive
Cc1cnc(CNc2ncncc2-c2ccc(N(C)C)cc2)cn1 | > 11.4 µM | 3.22% | 3.16 µM (active) | -0.821% | 13.6% | > 46 µM | > 46 µM | inactive | – | – | inactive | – | 15.8 µM (active) | inactive | inactive | inactive | inactive | – | –
COCCn1c(=O)c(-c2ccc(Cl)cc2)nc2cnc(N3CCOCC3)nc21 | > 11.4 µM | 9.82% | 1 µM (active) | 7.69% | 9.52% | > 9.22 µM | > 46 µM | inactive | – | – | – | – | inactive | inactive | inactive | inactive | inactive | – | –
